Experimental data reported in PubChem BioAssay AID1159580 (chemical genetic matrix, 2015).
“And” between values parts separate entries of the source, which are not always exact repeats. Identical values can stand only once. Out of some 5,500 compounds screened, about 2,000 (36%) were called active. Not shown: some 18% with an inconclusive outcome. Cut-off read from the data, not from the text of the source: active = normalized growth mostly below about 0.91 (no sharp cut-off); inconclusive = no clear call, values can overlap the other calls; inactive = mostly above about 0.92. The list shows a part of the results.

Experiment: chemical genetic growth profiling, strain panel (AID 1159580);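 note: tested at 20 µM; growth read once vehicle control cultures reached saturation at 30 °C; 1 = growth at the plate median or of vehicle wells; lower values mean less growth of the strain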
Conditions: S. cerevisiae deletion strains, growth OD

Measured: normalized growth

COC(=O)C1=C(C)NC(C)=C(C(=O)OCCN(C)Cc2ccccc2)C1c1cccc([N+](=O)[O-])c1 (stereo not given)
inactive: locus YAL013W, strain DEP1, active compounds read low 1 | locus YAL021C, strain ccr4, active compounds read low 0.98 | locus YAL026C, strain drs2, active compounds read low 0.979 | locus YAL030W, strain snc1, active compounds read low 1.01 | locus YAL040C, strain CLN3, active compounds read low 1.02 | locus YBL061C, strain skt5, active compounds read low 0.984 | locus YBR009C, strain hhf1, active compounds read low 0.984 | locus YBR021W, strain FUR4, active compounds read low 0.935 | locus YBR023C, strain chs3, active compounds read low 0.989 | locus YBR171W, strain sec66, active compounds read low 0.986 | locus YBR229C, strain ROT2, active compounds read low 0.952 | locus YBR231C, strain swc5, active compounds read low 0.978 | locus YBR279W, strain paf1, active compounds read low 0.975 | locus YCL011C, strain gbp2, active compounds read low 0.969 | locus YCL016C, strain dcc1, active compounds read low 0.982 | locus YCL029C, strain bik1, active compounds read low 0.981 | locus YCL061C, strain MRC1 (second series), active compounds read low 0.972 | locus YCL069W, strain vba3, active compounds read low 1 | locus YCR088W, strain abp1, active compounds read low 0.984 | locus YDL005C, strain med2, active compounds read low 0.986 | locus YDL035C, strain GPR1, active compounds read low 0.983 | locus YDL040C, strain nat1, active compounds read low 0.973 | locus YDL074C, strain BRE1, active compounds read low 0.917 | locus YDL101C, strain DUN1, active compounds read low 0.979 | locus YDL134C, strain PPH21, active compounds read low 0.976 | locus YDL185W, strain tfp1, active compounds read low 0.977 | locus YDL192W, strain arf1, active compounds read low 0.992 | locus YDR001C, strain nth1, active compounds read low 0.974 | locus YDR069C, strain doa4, active compounds read low 0.977 | locus YDR101C, strain arx1, active compounds read low 0.986 | locus YDR137W, strain rgp1, active compounds read low 1.02 | locus YDR150W, strain NUM1, active compounds read low 0.977 and 0.972 | locus YDR159W, strain sac3, active compounds read low 0.93 | locus YDR162C, strain NBP2, active compounds read low 1 | locus YDR195W, strain ref2 0.96 | locus YDR297W, strain sur2, active compounds read low 0.972 | locus YDR318W, strain mcm21, active compounds read low 0.944 | locus YDR334W, strain swr1, active compounds read low 0.925 | locus YDR335W, strain msn5, active compounds read low 0.986 | locus YDR363W, strain ESC2, active compounds read low 1.03 | locus YDR388W, active compounds read low 0.993 | locus YDR392W, strain spt3, active compounds read low 0.968 | locus YDR502C, strain sam2, active compounds read low 0.981 | locus YEL003W, strain gim4, active compounds read low 0.996 | locus YEL037C, strain rad23, active compounds read low 0.981 | locus YEL061C, strain CIN8 (second series), active compounds read low 0.99 | locus YEL061C, strain CIN8, active compounds read low 0.994 | locus YER002W, strain NOP16, active compounds read low 1.01 | locus YER015W, strain faa2, active compounds read low 0.988 | locus YER016W, strain bim1, active compounds read low 0.983 | locus YER110C, active compounds read low 0.976 | locus YER111C, strain swi4, active compounds read low 0.989 | locus YER155C, strain BEM2 (second series), active compounds read low 0.968 | locus YER155C, strain BEM2, active compounds read low 0.99 | locus YER167W, strain BCK2, active compounds read low 0.994 | locus YFR010W, strain ubp6, active compounds read low 0.978 | locus YGL078C, strain dbp3, active compounds read low 0.979 | locus YGL086W, strain mad1, active compounds read low 0.986 | locus YGL167C, strain pmr1, active compounds read low 1.05 | locus YGL173C, strain kem1, active compounds read low 0.982 | locus YGL227W, strain vid30, active compounds read low 0.989 | locus YGL240W, strain doc1, active compounds read low 0.97 | locus YGL248W, strain PDE1, active compounds read low 0.991 | locus YGL253W, strain hxk2, active compounds read low 0.988 | locus YGR078C, strain PAC10, active compounds read low 0.955 | locus YGR135W, strain pre9, active compounds read low 0.972 | locus YGR229C, strain SMI1, active compounds read low 0.982 | locus YGR252W, strain gcn5, active compounds read low 0.902 | locus YHR013C, strain ard1, active compounds read low 0.978 | locus YHR027C, strain rpn1, active compounds read low 0.983 | locus YHR030C, strain SLT2, active compounds read low 0.987 and 0.976 | locus YHR079C, strain IRE1 (second series), active compounds read low 0.982 | locus YHR079C, strain IRE1, active compounds read low 0.949 | locus YHR094C, strain hxt1, active compounds read low 0.988 | locus YHR129C, strain ARP1, active compounds read low 0.994 | locus YHR142W, strain chs7, active compounds read low 1.02 | locus YHR200W, strain rpn10, active compounds read low 0.989 | locus YIL066C, strain RNR3, active compounds read low 0.973 | locus YIL073C, strain SPO22, active compounds read low 1.12 | locus YIL125W, strain kgd1, active compounds read low 0.99 | locus YIR030C, strain dcg1, active compounds read low 0.979 | locus YJL092W, strain hpr5, active compounds read low 0.996 | locus YJL095W, strain BCK1 (second series), active compounds read low 0.983 | locus YJL095W, strain BCK1, active compounds read low 0.988 and 0.979 | locus YJL115W, strain asf1, active compounds read low 0.989 | locus YJL129C, strain trk1, active compounds read low 0.959 | locus YJL134W, strain LCB3, active compounds read low 0.987 | locus YJL154C, strain vps35, active compounds read low 0.971 | locus YJL164C, strain tpk1, active compounds read low 0.998 | locus YJL166W, strain qcr8, active compounds read low 0.993 | locus YJL168C, strain set2, active compounds read low 1 | locus YJL187C, strain SWE1 (second series), active compounds read low 0.973 | locus YJL187C, strain SWE1, active compounds read low 0.993 | locus YJR043C, strain POL32, active compounds read low 0.997 | locus YJR066W, strain TOR1, active compounds read low 0.917
